Experimental data taken from PubChem BioAssay AID1159580 (chemical genetic matrix, 2015).
Out of some 5,500 compounds screened, about 2,000 (36%) were called active. Not shown: some 18% with an inconclusive outcome. Rule as the data show it: active = normalized growth mostly below about 0.91 (no sharp cut-off); inconclusive = no clear call, values can overlap the other calls; inactive = mostly above about 0.92. This is one part of the list.

Assay: chemical genetic growth profiling, strain panel (AID 1159580);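 also: tested at 20 µM; growth read once vehicle control cultures reached saturation at 30 °C; 1 = growth at the plate median or of vehicle wells; lower values mean less growth of the strain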
Conditions: S. cerevisiae deletion strains, growth OD

Measured: normalized growth

CCN1CCC[C@H]1CNC(=O)c1cc(S(N)(=O)=O)ccc1OC
inactive: locus YAL013W, strain DEP1, active compounds read low 1.02 | locus YAL040C, strain CLN3, active compounds read low 1.07 | locus YCL061C, strain MRC1 (second series), active compounds read low 1.01 | locus YDR150W, strain NUM1, active compounds read low 1.01 | locus YDR363W, strain ESC2, active compounds read low 1.03 | locus YER002W, strain NOP16, active compounds read low 1.02 | locus YGR078C, strain PAC10, active compounds read low 1.02 | locus YGR229C, strain SMI1, active compounds read low 1.02 | locus YMR307W, strain GAS1, active compounds read low 0.997 | locus YNL128W, strain TEP1, active compounds read low 0.995 | locus YNL153C, strain GIM3, active compounds read low 1.02 | locus YNL175C, strain NOP13, active compounds read low 1 | locus YNL197C, strain WHI3, active compounds read low 1.01 | locus YNL224C, strain SQS1, active compounds read low 1.01 | locus YOR083W, strain WHI5 (second series), active compounds read low 1.01 | locus YPL055C, strain LGE1, active compounds read low 1.01
